From PubChem BioAssay
This excerpt belongs to a sample that is enriched for hits.
D1 allo mod: D1 dopamine receptor (human) allosteric modulation | P21728 | HEK293 D1, CRE-luciferase, dopamine EC30 potentiation; actives deviate in either direction | B-score at 10 µM | actives 5.9% (n = 58,000) | AID 641;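 active = luminescence count or its row- and column-corrected plate score outside the 99.7% band of the plate's sample wells, on either side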
hDAT+cocaine: human DAT dopamine uptake with cocaine, either direction | LLC-PK1 hDAT cells, [14C]-dopamine uptake with cocaine IC80; actives deviate in either direction | B-score at 10 µM | actives 1.3% (n = 110,000);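 active = Z score or B-score, a plate-position-corrected score, falls beyond the plate's 99.7% confidence bounds, in either direction; inactive = both scores lie inside the 99.7% bounds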;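 also: scored against the spread of the other compound wells on the same plate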
Target sequence (Q01959 whole entry, looked up): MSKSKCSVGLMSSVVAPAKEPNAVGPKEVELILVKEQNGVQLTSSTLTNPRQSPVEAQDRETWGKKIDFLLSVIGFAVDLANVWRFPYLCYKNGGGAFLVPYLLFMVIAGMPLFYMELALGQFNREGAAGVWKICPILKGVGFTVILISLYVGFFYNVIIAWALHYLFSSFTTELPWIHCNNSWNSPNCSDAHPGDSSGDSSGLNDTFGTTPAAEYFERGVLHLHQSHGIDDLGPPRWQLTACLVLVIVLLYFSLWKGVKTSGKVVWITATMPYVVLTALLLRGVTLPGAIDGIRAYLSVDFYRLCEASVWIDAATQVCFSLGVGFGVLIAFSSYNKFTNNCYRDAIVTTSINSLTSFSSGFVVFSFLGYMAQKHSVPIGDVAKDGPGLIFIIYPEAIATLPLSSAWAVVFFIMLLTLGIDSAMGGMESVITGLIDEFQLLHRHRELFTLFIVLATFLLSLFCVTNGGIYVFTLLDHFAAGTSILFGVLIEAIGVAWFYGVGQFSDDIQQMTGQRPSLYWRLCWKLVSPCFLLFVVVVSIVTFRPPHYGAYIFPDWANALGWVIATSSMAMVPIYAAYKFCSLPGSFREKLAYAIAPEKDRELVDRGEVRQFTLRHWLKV
ROCK2 inh: blocks human Rho kinase 2 activity; purified ROCK2, Kinase-Glo ATP depletion luminescence; actives 0.35% (n = 60,000); inhibition, % at 6 µM; O75116;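 active = inhibition above the screen-wide mean inhibition plus 3 SD, cut at about 18% in these data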;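 also: plate controls were DMSO wells for no effect and Y-27632 control wells after no-enzyme background subtraction for full effect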
PKA kinase inh: PKA (human) kinase inhibition | P17612 | PKA Kemptide phosphorylation, Kinase-Glo ATP luminescence | inhibition, % at 6 µM | actives 0.1% (n = 65,000);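 active = inhibition above the screen-wide mean inhibition plus 3 SD, cut at about 21% in these data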
Starred values were filed as active, the others as inactive; . = no result given.

SMILES	D1 allo mod	hDAT+cocaine	ROCK2 inh	PKA kinase inh
CCCCOC(=O)CSc1nnc(N)s1	-0.12	-2.4*	3	8
C[C@]1(C(=O)NCc2cc(F)cc(C(F)(F)F)c2)C=C[C@@H](Cc2ccccc2)N1C(=O)c1ccccc1	.	-0.067	.	.
CCNC(=O)N1CCOCC1	.	-0.97	.	.
Cc1ccc(NC(=O)CC2S/C(=N/c3nccs3)N(C)C2=O)c(C)c1 (stereo not given)	.	-0.92	.	.
O=C(c1ccc(Br)o1)N(Cc1ccccc1)c1ccccn1	.	-0.52	.	.
O=C(c1ccc(Br)s1)N1CCN(Cc2ccc3c(c2)OCO3)CC1	-1.4	2.1*	9	10
CN1/C(=C\C(=O)c2cccs2)Sc2ccccc21	-4.8*	0.084	-7	-1
CC(C)CC(c1nnnn1Cc1ccccc1)N1CCC(C(N)=O)CC1 (stereo not given)	.	0.0074	.	.
O=C(NCCCN1CCCC1=O)c1ccccc1NS(=O)(=O)c1ccc(Br)cc1	.	-0.53	.	.
COc1cc(-c2cc(C(=O)N3CCN(c4ccccn4)CC3)c3ccccc3n2)cc(OC)c1OC	-4*	3.7*	1	1
O=C(CSc1nnc(-c2ccccc2)o1)N1CCc2ccccc2C1	-0.42	.	-6	7
CCOC(=O)C1=C(C)NC(=O)NC1/C(C)=C/c1ccccc1 (stereo not given)	0.6	-1.3	6	4
Cc1nn(C)cc1CN(C)C(=O)c1nn2c(c1Cl)NC(c1cccs1)CC2C(F)(F)F (stereo not given)	-0.58	3.5*	6	7
Fc1ccc2c(Cl)c(-c3nnc(-c4cccs4)o3)sc2c1	-6.4*	-0.092	4	12
CC1CN(S(=O)(=O)c2cccc(C(=O)OCc3cc(=O)oc4cc(O)ccc34)c2)CC(C)O1 (stereo not given)	-4.3*	-0.24	1	5
Cc1nc(N)sc1-c1csc(Nc2ccccn2)n1	-6*	4.6*	1	-6
Cc1ccnc(NC(=O)c2cccc(NS(=O)(=O)c3ccccc3C)c2)c1	.	0.47*	.	.
Cc1ccc(N(C(=O)Cn2nnc3ccccc32)C(C(=O)NCc2ccco2)c2ccc(C)o2)cc1 (stereo not given)	0.73	-0.2	-2	1
CC(SC1CCCC1)C(=O)NC(C)(C#N)C(C)C (stereo not given)	-2.1*	-0.026	2	0
C=CCN(CC=C)S(=O)(=O)c1ccc(NC(=S)NC(=O)Cc2ccc(OC)cc2)cc1	.	0.17	.	.
C=C(C)Cn1c(CCCNC(=O)C(C)(C)C)nc2ccccc21	-0.34	-9.3*	.	0
O=C1c2cnc3nc(SCc4ccc(Cl)cc4)nn3c2CC2c3ccccc3CCN12 (stereo not given)	.	-0.13	.	.
CCCc1cc(=O)[nH]c(SCC(N)=O)n1	-0.81	-0.67	4	11
CCOC(=O)c1sc(-c2ccc(Br)cc2)cc1N	.	0.096	.	.
C=CCn1c(SCC(=O)NC2CCCCC2)nnc1-c1sc(N)nc1C	-0.044	0.09	8	4
SMILES	D1 allo mod	hDAT+cocaine	ROCK2 inh	PKA kinase inh
CC1(C)Cc2c(ccc3ccccc23)C(NNC(=O)c2cccnc2)=N1	.	-0.24	.	.
O=c1[nH]c(NCCO)nc2c1C1(CCCCC1)Cc1ccccc1-2	-0.021	0.14	10	12
CCCn1c(SCC(=O)N2CCCc3ccccc32)nc2c1c(=O)n(C)c(=O)n2C	4.2*	.	6	7
Cc1cc(C)c2c(=O)[nH]c(SCC(=O)Nc3ccccc3)nc2n1	1.3	0.41	1	11
CN(C)c1ccc(-c2ccncc2)cc1	0.94	.	19*	8
CCCS(=O)(=O)c1c(S(=O)(=O)CCC)c2c(C)cccn2c1C(=O)OC	.	1.4*	.	.
Oc1[nH]c2ccccc2c1C=Nc1ccc2c(c1)OCO2	-4.4*	-0.42	5	6
O=C(O)C1CCCCC1C(=O)NCCc1c[nH]c2ccccc12 (stereo not given)	-5.1*	-0.96	-2	-2
O=C(CN1CCCN(Cc2ccc(F)cc2Cl)C1=O)NCc1ccccc1	0.65	2.6*	2	2
CCN1CCN(c2nc(-c3cccnc3)nc3ccccc23)CC1	-4.3*	-0.18	-3	-1
NC1=NS(=O)(=O)NC1c1cccc(Cl)c1 (stereo not given)	.	-0.21	.	.
CC(C)(C)CN1C(N)=NC[C@@H]1Cc1ccc(O)cc1	.	-3.8*	.	.
N#Cc1c(/N=C/c2ccco2)sc2c1CCCCC2	-4.2*	-0.7	25*	6
Cc1ccc(-c2nn3c(C)nnc3c3ccccc23)cc1S(=O)(=O)N1CCN(CCO)CC1	0.25	-2.6	0	0
COc1cccc(C(=O)Nc2ccc3nc(N4CCN(c5ncccn5)CC4)cc(C)c3c2)c1OC	1.4	-6.9*	.	8
CCCc1nc2oc3c(N4CCNCC4)ncnc3c2c2c1CCCC2	-0.68	.	3	5
COc1ccccc1-c1nnc2sc(C3CCCCC3)nn12	.	1.8*	-2	4
CCCOC(=O)c1ccc(-n2nnnc2SCC(=O)N2CCCCC2)cc1	-3.7*	-0.079	-1	-2
COc1ccc(C(=O)Nn2cc3c(c2-c2ccccc2)c(=O)n(C)c(=O)n3C)cc1	0.6	-0.78	2	-1
COc1ccc(-c2csc(NC(CO)c3nc4ccccc4n3CCCO)n2)cc1 (stereo not given)	.	3.1*	.	.
CCc1ccc(NCc2nc3ccccc3c(=O)[nH]2)cc1	.	-9.2*	.	.
C[C@]12C(=O)N(c3ccc(Cl)cc3)C(=O)N1[C@@H]1c3ccccc3OC[C@@H]1[C@H]2c1ccccc1	.	0.55	.	.
CCCn1c(=O)c2ccccc2n2c(SCC(=O)c3ccc(CC)cc3)nnc12	.	0.5	.	.
C=CCn1c(CCCNC(=O)C(C)(C)C)nc2ccccc21	-0.051	0.21	4	9
COC(=O)CC1Sc2ccccc2NC1=O (stereo not given)	0.21	-0.047	5	7
SMILES	D1 allo mod	hDAT+cocaine	ROCK2 inh	PKA kinase inh
Cn1c(=O)c(NCCc2ccccc2)c2c3c(cccc31)C(=O)c1ccccc1-2	.	2.1	.	.
N#CCCCSc1nnc(-c2ccc(Cl)cc2)n1-c1ccccc1	1.3	-8.6*	-1	4
CC(C)(C)c1cc2cccnc2n1Cc1cccc(Cl)c1	.	-0.87	.	.
O=C1C=C(c2ccccc2)OC(=O)C1C(=O)c1ccccc1 (stereo not given)	.	-0.41	.	.
CCc1cccc(Nc2cc(C)nc3ncnn23)c1	0.17	.	6	6
CC1(c2nnc(-c3ccc(F)cc3)o2)CC(c2ccncc2)=NO1 (stereo not given)	.	-0.55	.	.
Cc1cc(=O)n2nc(-c3ccccc3)sc2n1	-0.8	-2.7*	-1	6
O=C(CCS(=O)(=O)c1cccc2nsnc12)NCc1ccccc1	0.52	-8.2*	.	10
Cn1c(N2CCN(c3ccccn3)CC2)nc2c1c(=O)n(Cc1ccc(Cl)cc1)c(=O)n2C	.	-0.23	3	-1
CC1(C)Cc2c(sc3c2c(=N)n(Cc2ccco2)c(=O)n3CC(=O)Nc2ccc(Cl)cc2)CO1	.	2*	3	4
COc1ccc(/C=N/OCC(=O)N2CC3(C)CC2CC(C)(C)C3)cc1 (stereo not given)	.	3.7*	.	.
O=C(/C=C\Nc1ccc2c(c1)OCO2)c1ccccn1	-8*	0.92	-15	-9
CCOc1ccccc1COC(=O)c1cccc(-n2cnnn2)c1	10*	-0.96	-6	0
Cc1noc(C)c1S(=O)(=O)Nc1ccc(C(=O)N2CCN(c3ccc(Cl)cc3)CC2)cc1	-3.7*	.	-3	2
